An excerpt weighted towards active compounds, which were near 13% of everything screened.
miR-21 act = qHTS Assay for Modulators of miRNAs and/orActivators of miR-21 | HeLa miR-21 FLuc reporter, luciferase, 48 h | Potency, µM (doses to about 38.3 µM), without a hit: at the highest dose activity change, positive = activation, actives largely listed as activators | 340,000 tested, under 10 active;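 further: % of control where 0% means no effect; miR-21 action dims this reporter so a rising signal means less miR-21 action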
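HeLa cells stably expressing CMV-driven firefly luciferase with a downstream miR-21 binding sequence, endogenously expressing miR-21, were treated with titrations (up to about 40uM final) for 48 hours at 37 degree Celsius. Luciferase luminescence was read after lysis.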
G9a inh = qHTS Assay for Inhibitors of Histone Lysine Methyltransferase G9a. G9a H3K9 monomethylation, AlphaScreen, 2 h. Potency, µM (doses to about 102 µM), without a hit: at the top dose activity, negative = inhibition, hits mostly inhibitors. 350,000 compounds, 8.8% hits. AID 504332, 2011; further: potency means the concentration at half of the fitted maximal effect; on the % scale 0 is the no-effect control and ±100 the full control effect; nearly all actives have a fitted effect of over 75% in size
Target sequence (Q96KQ7 913-1193 limits assumed): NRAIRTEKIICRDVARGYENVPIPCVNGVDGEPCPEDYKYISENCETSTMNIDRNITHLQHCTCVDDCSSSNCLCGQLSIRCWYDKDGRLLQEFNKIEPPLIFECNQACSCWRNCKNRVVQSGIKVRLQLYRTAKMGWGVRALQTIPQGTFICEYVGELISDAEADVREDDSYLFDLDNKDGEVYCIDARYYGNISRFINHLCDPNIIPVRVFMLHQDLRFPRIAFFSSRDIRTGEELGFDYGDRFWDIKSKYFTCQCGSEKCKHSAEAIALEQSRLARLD
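Quantitative HTS format: methyltransferase activity on a biotin-tagged H3K9 peptide is measured by AlphaScreen, using a rabbit anti-monomethyl-H3K9 antibody with streptavidin donor and anti-IgG acceptor beads. Final levels are 20 nM enzyme, 500 nM peptide, 20 uM SAM; 2 h RT.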
LMNA splice mod = qHTS Assay for Modulators of Lamin A Splicing. HeLa LMNA splicing GFP/RFP minigene ratio, 48 h. AID 1487, 2009. 200,000 compounds, 0.01% hits. Potency, µM (doses to about 46.1 µM), for the others: at the highest dose ratio change, negative = inhibition, most hits filed as inhibitors; active means well fitted inhibition curve with a large enough effect in the signal ratio, with a control signal flat, not every such curve was filed as active; inconclusive means small, poorly fitted or top-dose-only effect, or effect the other way, or a change in a side signal; the % refers to the signal ratio; further: potency means the concentration at half of the fitted maximal effect; on the % scale 0 is the no-effect control and ±100 the full control effect
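S3 HeLa cells stably expressing lamin A-EGFP splicing minigene plus DsRed2, 600 cells/well, 48 h compound exposure at 37C. Laser-scanning cytometry; analysed as GFP (500-530 nm)/RFP (575-640 nm) total intensity ratio; 0.5% DMSO vehicle.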
KDM4E inh = qHTS Assay for Inhibitors of Human Jumonji Domain Containing 2E (JMJD2E) | Lysine-specific demethylase 4E (Homo sapiens), B2RXH2 | JMJD2E catalytic domain, FDH-coupled NADH fluorescence (FDH is formaldehyde dehydrogenase) | Potency, µM (titrated, usually from 57.1 µM), for inactives: at the top dose activity change, negative = inhibition, most hits filed as inhibitors | 230,000 compounds, 1.6% hits; active means well fitted inhibition curve with a large enough effect, not every such curve was filed as active; inconclusive means small, poorly fitted or top-dose-only effect, or another doubt; inactive means no such curve, though single readings can be large or run the other way;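 further: potency means the concentration at half of the fitted maximal effect; 0% = wells with enzyme and -100% = buffer wells without enzyme; nearly all actives have a fitted effect of over 50% in size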
Sfp inh = qHTS Assay for Inhibitors of Bacillus subtilis Sfp phosphopantetheinyl transferase (PPTase); 4'-phosphopantetheinyl transferase ffp (Bacillus subtilis), Q9F4F7; Biochemical Sfp PPTase activity, qHTS; 310,000 compounds, 3.5% hits; Potency, µM, for inactives: largest response in the series, negative = inhibition, most hits filed as inhibitors;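 further: the enzyme is Sfp with the accession as filed and its product quenches rhodamine fluorescence; potency means the concentration at half of the fitted maximal effect; 0% = enzyme reaction without inhibitor and -100% = no enzyme wells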
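Buffer: 50 mM Hepes-Na pH 7.6, 10 mM MgCl2, 0.01% Nonidet P-40, 0.01% BSA. Enzyme 15 nM, pre-exposed to compound 15 min; substrates then added and fluorescence change tracked over 30 min.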
ALDH1A1 block = qHTS Assay for Inhibitors of Aldehyde Dehydrogenase 1 (ALDH1A1). Potency, µM (series often up to 75.3 µM), inactives show at the top dose activity, negative = inhibition, actives largely listed as inhibitors. Purified ALDH1A1, NADH fluorescence, propionaldehyde substrate. 220,000 compounds, 7.3% hits. Aldehyde dehydrogenase 1A1 (Homo sapiens), P00352. AID 1030, 2008; active means well fitted inhibition curve with a large enough effect, not every such curve was filed as active; inconclusive means small, poorly fitted or top-dose-only effect, or another doubt; inactive means no such curve, though single readings can be large or run the other way;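 further: potency means the concentration at half of the fitted maximal effect; plate controls were no enzyme wells and a reference inhibitor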
Target sequence (P00352 whole entry, looked up): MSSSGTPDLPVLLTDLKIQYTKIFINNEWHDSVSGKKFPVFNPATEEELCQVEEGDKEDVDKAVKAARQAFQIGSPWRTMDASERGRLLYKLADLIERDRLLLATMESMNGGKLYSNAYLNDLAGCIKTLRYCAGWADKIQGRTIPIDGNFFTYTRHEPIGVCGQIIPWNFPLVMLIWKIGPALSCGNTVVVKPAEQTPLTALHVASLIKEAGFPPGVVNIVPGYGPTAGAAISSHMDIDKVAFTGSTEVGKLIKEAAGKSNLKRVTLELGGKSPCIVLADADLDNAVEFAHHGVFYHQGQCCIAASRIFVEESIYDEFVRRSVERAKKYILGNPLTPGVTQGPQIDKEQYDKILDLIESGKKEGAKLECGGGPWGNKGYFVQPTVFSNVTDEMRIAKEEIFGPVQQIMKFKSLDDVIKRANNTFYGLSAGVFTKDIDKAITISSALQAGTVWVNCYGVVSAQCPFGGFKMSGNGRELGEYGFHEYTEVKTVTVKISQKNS
An asterisk follows results filed as active; ? = inconclusive; / = no result given; [ ] = another dose, or the depositor's remark. Unless noted, the call rests on the fitted dose curve; in most records, active means well fitted curve in the direction sought with a large enough effect; inconclusive means small, poorly fitted or top-dose-only effect, or another doubt; inactive means no such curve, though single readings can be large; an effect the other way counts as inactive or inconclusive.

SMILES	miR-21 act	G9a inh	LMNA splice mod	KDM4E inh	Sfp inh	ALDH1A1 block
CCOC(=O)c1cc(NC(=O)c2ccc(OC)cc2)c(=O)n2c1oc1ccc(Cl)cc12	1%	6%[59 µM]	/	/	/	/
Cc1cc2ccccc2n1-c1ccc(C(=O)N2CCC(C(=O)NCc3ccccc3Cl)CC2)s1	-1%	-8%[59 µM]	/	/	/	/
CCn1c2ccccc2c2cc(NC(=O)CSc3nnc(-c4ccc(OC)c(OC)c4)n3N)ccc21	23%	0%[12.7 µM]	-20%	2%	13%	?
COc1ccc(C(NC(=O)/C=C\c2ccco2)c2ccc(OC)c(OC)c2)cc1 (stereo not drawn)	-4%	25µM*	8%	-6%	20µM*	?
COC(=O)c1ccccc1NC(=S)N(Cc1ccc2c(c1)OCO2)Cc1cc2ccc(C)cc2[nH]c1=O	19%	-3%[59 µM]	-4%	-9%	2%	?
COc1ccccc1NC(=O)Cn1c(C)nc2c(sc(=S)n2Cc2ccco2)c1=O	-1%	20%	/	/	-18%	/
c1ccc(N2CCOCCOCCOCCOCC2)cc1	0%	?	/	5%	15%	/
COCCCN1C(=O)C(=O)/C(=C(/O)c2ccc(S(=O)(=O)N3CCOCC3)cc2)C1c1ccc(OC)cc1 (stereo not drawn)	-3%	40µM*	/	/	5%	/
CCCCc1ccc(/C=C2\C(=O)c3ccccc3C(O)=C2C(=O)OCC)cc1	15%	6.3µM*	?	?	3.2µM*	?
O=C(Nc1sc2c(c1C(=O)c1ccc(Cl)cc1)CCCC2)c1cccnc1	-7%	?	?	-17%	32µM*	20µM*
CCOC(=O)/C(C#N)=C\c1cc(C)n(-c2ccccc2)c1C	-51%	7%	?	-3%	-9%	?
O=S(=O)(c1cccc(NC(=S)Nc2ccc(Br)cc2Cl)c1)N1CCOCC1	-6%	-1%[12.7 µM]	-3%	3%	45µM*	?
COc1ccc(C)cc1NC(=O)CN1CCN(S(=O)(=O)c2ccc(Br)cc2)CC1	-2%	7%[59 µM]	-1%	0%	0%	0.16µM*
Cc1ccc(/C=C/C(=O)NCCCN2CCN(CCCNC(=O)/C=C/c3ccc(C)o3)CC2)o1	-4%	-12%[59 µM]	2%	-15%	0%	-6%
O=C(NC1CCN(C(=O)N2c3ccccc3Sc3ccccc32)CC1)c1ccccc1F	17%	?	-2%	-13%	10%	11µM*
CCOC(=O)c1cc(-c2ccc(OC)cc2)n(CCC(=O)Nc2nc3ccc(OCC)cc3s2)c1C	3%	-31%[59 µM]	?	/	/	/
CCCCOC(=O)CCc1c(C)[nH]c(=S)[nH]c1=O	-3%	35%[0.501 µM]	3%[0.0737 µM]	11%	1%	?
O=C(NC(NNc1ccc([N+](=O)[O-])cc1)(C(F)(F)F)C(F)(F)F)c1ccccc1Cl	16%	?	-4%	?	-18%	14µM*
Cc1nn(C)c(C(=O)NNC(=S)NCc2ccco2)c1Br	1%	/	/	0%	-25%	?
C[N+]1(C2CCC3CCC2C3O)CCCC1 (stereo not drawn)	1%	11µM*	-3%	-22%	6%	7%
CN(C)c1ccc(NC(=O)CSc2nnc(-c3cccs3)n2Cc2ccco2)cc1	2%	10µM*	5%	-6%	1%	18µM*
CC(C)c1ccc(O)c(NC(=S)NC(=O)c2ccc3c(c2)OCO3)c1	-25%	13µM*	/	/	-22%	/
COCc1cc(=O)[nH]c(/N=C(\N)Nc2cccc(Cl)c2)n1	1%	18µM*	/	-5%	?	4%
Cn1ccc2c(OCC(=O)NCc3ccccc3Cl)cccc2c1=O	-2%	-1%[59 µM]	?	/	/	/
O=C(NC(=S)Nc1nc(-c2cccc([N+](=O)[O-])c2)cs1)c1cc(Cl)ccc1Cl	-7%	/	/	?	-20%	28µM*
SMILES	miR-21 act	G9a inh	LMNA splice mod	KDM4E inh	Sfp inh	ALDH1A1 block
COc1ccc(C(C)=O)cc1COC(=O)c1cccnc1Cl	4%	-7%	/	/	9%	/
CCc1nc(SCC(=O)O)c(C#N)c2c1CCCC2	0%	1%	/	-13%	7%	?
O=C(O)c1cc2c(ccc3ccccc32)oc1=O	-8%	?	-4%	?	9%	?
CCOc1ccc(C(=O)c2cccs2)cc1	-53%	15%[59 µM]	6%	-1%	7%	1%
CC(=O)Nc1ccc(NC(=O)C(C)OC(=O)c2cccc(S(=O)(=O)N3CCCCCC3)c2)cc1 (stereo not drawn)	/	-10%	/	/	/	/
COC(=O)C1=C(c2ccccc2)c2ccccc2S(=O)(=O)N1CC(=O)Nc1cccc(C(C)=O)c1	16%	?	/	/	/	/
O=C(NC(Cc1ccccc1)C(=O)O)/C(=C/c1ccc(Cl)cc1)NC(=O)c1ccco1 (stereo not drawn)	3%	50µM*	/	/	30%	/
O=C(O)c1ccccc1-c1ccccc1C(=O)NCc1ccco1	-7%	50µM*	-6%	2%	12%	5%
COc1ccc(C)cc1NC(=O)CSc1nnc(COc2ccc(Cl)cc2)n1Cc1ccco1	27%	?	?	11%	?	-2%
COc1ccc(-c2nc3c(Br)c(N)c(Br)cc3o2)cc1	-69%	?	9%	?	22µM*	14µM*
CCCC1=Nc2cc(C(=O)N3CCN(c4ccccn4)CC3)ccc2Sc2ccc(C)cc21	-9%	16µM*	/	/	0%	/
CC1CCCN(C2(O)C(=O)Nc3ccc([N+](=O)[O-])cc32)C1 (stereo not drawn)	-5%	0%	/	/	3%	/
Cc1ccc(-n2c([C@@H]3C[C@H]3c3ccccc3)n[nH]c2=S)cc1	-19%	0.5µM*	-10%	-8%	?	?
CCc1cccc2c(C(=O)COC(=O)/C=C/c3ccc(O)c(OC)c3)c[nH]c12	-5%	45µM*	?	?	11%	-7%
COc1ccc(CN2CCN(c3ncccn3)CC2)c(OC)c1	1%	?	7%	?	-10%	-12%
CCOC(=O)N1CCC(N2CCCC(C(=O)c3ccccc3OC)C2)CC1 (stereo not drawn)	-2%	7%	/	-25%	10%	-6%
Cc1nc(COC(=O)c2cc(O)c3ccccc3c2O)cs1	-5%	3.2µM*	?	?	28µM*	?
Nc1c(-c2ccccc2)nc(Cl)nc1-c1ccccc1	-6%	10%[59 µM]	?	?	-3%	?
CCN(CCO)Cc1csc2cc(C)ccc12	0%	?	?	1%	-24%	-5%
CC(=O)Nc1ccc(Nc2c([N+](=O)[O-])c(=O)n(-c3ccccc3)c3ccccc23)cc1	-5%	/	7%[46 µM]	9%	-10%	10µM*

Screening data deposited in PubChem BioAssay by National Center for Advancing Translational Sciences (NCATS).
